High-throughput results from PubChem BioAssay.
Dicer inh = human Dicer pre-microRNA cleavage inhibition | cat-ELCCA pre-miR-21 Dicer processing, chemiluminescence; active compounds read high | Q9UPY3 | z-score at 25 µM | hit rate 6% among 47,000; in the data active = z-score above about 3, passing the limit was not always enough;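 also: higher signal means more uncleaved substrate so more Dicer inhibition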
Target sequence (Q9UPY3 whole entry, looked up): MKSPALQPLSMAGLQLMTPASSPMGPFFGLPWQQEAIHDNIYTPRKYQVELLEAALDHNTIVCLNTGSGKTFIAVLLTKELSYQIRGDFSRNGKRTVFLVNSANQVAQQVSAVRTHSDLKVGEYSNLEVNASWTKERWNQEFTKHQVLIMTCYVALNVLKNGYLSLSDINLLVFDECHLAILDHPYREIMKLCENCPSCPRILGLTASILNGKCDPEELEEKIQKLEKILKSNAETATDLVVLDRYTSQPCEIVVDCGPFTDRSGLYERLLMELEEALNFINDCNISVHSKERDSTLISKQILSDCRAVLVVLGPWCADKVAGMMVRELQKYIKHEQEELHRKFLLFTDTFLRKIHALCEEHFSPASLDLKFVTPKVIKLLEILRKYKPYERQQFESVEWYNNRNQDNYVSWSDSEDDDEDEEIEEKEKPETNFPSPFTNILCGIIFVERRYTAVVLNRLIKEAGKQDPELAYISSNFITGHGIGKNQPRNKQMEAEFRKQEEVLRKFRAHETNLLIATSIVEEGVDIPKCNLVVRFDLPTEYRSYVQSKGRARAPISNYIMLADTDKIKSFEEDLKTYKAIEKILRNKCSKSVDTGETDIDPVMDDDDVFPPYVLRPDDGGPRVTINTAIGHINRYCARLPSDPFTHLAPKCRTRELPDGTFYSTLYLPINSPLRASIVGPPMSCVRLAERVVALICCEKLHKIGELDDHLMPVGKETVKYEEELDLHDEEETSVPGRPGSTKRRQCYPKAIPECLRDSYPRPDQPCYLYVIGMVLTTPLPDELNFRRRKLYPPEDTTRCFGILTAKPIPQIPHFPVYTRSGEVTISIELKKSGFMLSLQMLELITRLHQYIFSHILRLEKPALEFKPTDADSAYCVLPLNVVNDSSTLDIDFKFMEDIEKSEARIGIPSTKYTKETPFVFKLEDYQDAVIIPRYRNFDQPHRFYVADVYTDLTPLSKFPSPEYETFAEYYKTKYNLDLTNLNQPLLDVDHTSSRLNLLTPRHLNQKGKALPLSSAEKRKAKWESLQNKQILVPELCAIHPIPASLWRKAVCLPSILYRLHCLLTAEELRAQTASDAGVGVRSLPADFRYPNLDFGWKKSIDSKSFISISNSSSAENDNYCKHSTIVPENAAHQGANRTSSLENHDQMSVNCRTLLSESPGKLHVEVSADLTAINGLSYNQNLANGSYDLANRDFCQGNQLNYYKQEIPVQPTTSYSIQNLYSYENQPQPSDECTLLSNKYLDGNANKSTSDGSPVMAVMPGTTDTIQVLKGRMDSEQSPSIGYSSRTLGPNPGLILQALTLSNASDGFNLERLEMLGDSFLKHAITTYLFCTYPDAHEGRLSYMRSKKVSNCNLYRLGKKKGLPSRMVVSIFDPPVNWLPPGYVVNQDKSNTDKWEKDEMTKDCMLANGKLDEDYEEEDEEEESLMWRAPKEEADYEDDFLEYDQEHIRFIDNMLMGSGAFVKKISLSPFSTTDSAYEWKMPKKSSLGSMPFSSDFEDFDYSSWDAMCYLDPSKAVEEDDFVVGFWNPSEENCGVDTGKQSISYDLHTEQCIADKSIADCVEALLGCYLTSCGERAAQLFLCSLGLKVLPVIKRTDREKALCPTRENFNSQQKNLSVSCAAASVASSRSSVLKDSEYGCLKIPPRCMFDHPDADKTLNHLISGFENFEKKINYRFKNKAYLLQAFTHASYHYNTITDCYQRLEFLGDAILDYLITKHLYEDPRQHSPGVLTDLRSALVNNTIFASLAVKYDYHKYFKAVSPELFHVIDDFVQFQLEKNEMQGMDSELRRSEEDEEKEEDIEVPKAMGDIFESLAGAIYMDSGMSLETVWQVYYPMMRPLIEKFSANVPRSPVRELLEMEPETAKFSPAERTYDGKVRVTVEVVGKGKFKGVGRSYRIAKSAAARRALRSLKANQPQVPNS
Large screens that a line does not name were inactive. The entries come from a sample that favours hits as a whole.

O=S(=O)(NCCNc1ncnc2scc(-c3ccccc3)c12)c1ccc(Cl)cc1	none
CC(C)(C)c1cc(C(c2ccccn2)N2CCOCC2)cc(C(C)(C)C)c1O (stereo not given)	none
Cc1ccccc1OCc1nc(C#N)c(NCCCn2ccnc2)o1	none
COc1cccc(CN2CCN(Cc3ccc4c(c3)OCO4)CC2)c1OC	Dicer inh 3.52
Fc1ccc(Cc2cn3cc(-c4ccccc4)nc3s2)cc1	none
COc1cc(CCC(C)NC(=O)Cc2ccccc2)ccc1OC(=O)Cc1ccccc1 (stereo not given)	none
CS(=O)c1ccc(C(F)(F)F)cc1[N+](=O)[O-] (stereo not given)	none
COc1ccc(C(C[N+](=O)[O-])Sc2cccc(N)c2)cc1 (stereo not given)	none
Cc1nc(-c2ccc(S(=O)(=O)N3CCC(n4cccc4)CC3)s2)cs1	none
S=C(Nc1ccc2c(c1)CCC2)N1CCSCC1	none
O=C1CCC(=O)N1c1nccs1	Dicer inh 3.2
CC(Oc1ccccc1-c1ccccc1)c1n[nH]c(=S)n1C (stereo not given)	none
COc1ccc(C(=O)c2coc3ccc(O)cc23)cc1	Dicer inh 5.36
O=C1c2ccccc2C(=O)N1c1ccc([N+](=O)[O-])cc1	none
Cc1ccc(S(=O)(=O)NC(C)c2ccccc2)cc1-c1nnc2c3ccccc3c(C)nn12 (stereo not given)	none
O=c1oc2ccccc2c2c1ncn2CCN1CCCCC1	none
CCOC(=O)c1sc2nc(SCc3ccccc3)nc(-c3ccc(OC)cc3)c2c1N	none
S=C(N/N=C\c1cccc2ccccc12)Nc1cccc(Cl)c1Cl	Dicer inh 3.8
CCC(CO)NC(=S)NC1CC2CCC1C2 (stereo not given)	none
CC1=CC(C)(C)N(C(=O)CSc2nncn2C)c2ccccc21	none
CN1C(=O)c2cccc3c(S(=O)(=O)Nc4ccc(C(=O)O)c(O)c4)ccc1c23	none
Cc1nn(-c2c(Cl)cc(C(F)(F)F)cc2Cl)c(C)c1C(=O)O	none
CCOC(=O)c1cnc(NNC(=O)c2ccccc2C)nc1C(F)(F)F	none
CSc1sc(Br)c(Cl)c1S(=O)(=O)C(C)C	none
Cc1ccc(S(=O)(=O)N2CCN(CC(=O)Nc3cc(-c4ccccc4)sc3C(N)=O)CC2)cc1	none
Cn1cnnc1SCc1ccc([N+](=O)[O-])cc1	none
COc1ccc(N2CCN(c3oc(COc4ccc(F)cc4)nc3C#N)CC2)cc1	none
COCCOC(=O)C1=C(C)NC2=C(C(=O)CC(C)(C)C2)C1c1coc2ccccc2c1=O (stereo not given)	none
O=C(O)c1ccccc1C(=O)c1ccc(F)cc1	Dicer inh 3.1
N#Cc1cc2c(N)c(C(=O)Nc3ccccc3Oc3ccccc3)sc2nc1N	none
CSC(N)=Nc1cc(Cl)ccc1Cl	none
CC1CN=C(N(C(=O)Nc2ccc(Cl)cc2)c2ccccc2)S1 (stereo not given)	none
CC(C)NC(=O)NNC(=O)c1csc(-c2cccnc2)n1	none
Cc1cccc(NC(=S)N/N=C\c2cccc3ccccc23)c1C	none
N#CCC(=O)Nc1ccc([N+](=O)[O-])cc1	none
CCOc1cc(C2Nc3ccc4ccccc4c3C3=C2C(=O)CCC3)ccc1O (stereo not given)	none
O=C(O)CC12CC3CC(Br)(CC(Br)(C3)C1)C2	none
CC(=O)Nc1ccc(S(=O)(=O)Oc2ccccc2N2CCCCC2)cc1	none
CCOC(=O)C1=C(C)Nc2ncnn2C1c1ccc(N(CC)CC)cc1 (stereo not given)	none
CCOC(=O)CSc1nc(C)cc(C)c1C#N	none
CCOC(=O)NC(=S)Nc1cccc(C)n1	none
CCOCCCNC(=O)CN1C(=O)c2ccccc2S1(=O)=O	none
Cc1ccc2oc(=O)n(CC(=O)O)c2c1	none
COc1cc(C(Nc2cc(C)ccn2)c2ccc3cccnc3c2O)ccc1O (stereo not given)	Dicer inh 11.1
CCc1nnc(NC(=O)c2cc(Br)ccc2Cl)s1	none
CSC1=NC(N)=C(C#N)C2(CCCCC2)C1C(N)=O (stereo not given)	none
Nc1cc(-c2csc(-c3cccnc3)n2)nn1-c1ccc(Cl)cc1	none
O=C(CCc1nc(-c2ccc(Cl)cc2)no1)NNC(=S)NCCc1ccccc1	none
O=C(Nc1ccc2ccccc2n1)c1ccccc1Cl	Dicer inh 3.2
O=C(CC1Sc2ccccc2NC1=O)Nc1ccccc1Cl (stereo not given)	none
Cc1cccc(NC(c2cccnc2)c2ccc3cccnc3c2O)n1 (stereo not given)	Dicer inh 3.5
O=c1cc(O)c2sc3nc(-c4cccs4)cc(-c4ccc(Cl)cc4)c3c2[nH]1	none
O=C(O)c1cn(CCOc2ccc(Cl)cc2)c2ccccc12	none
COc1ccc(-c2nc3n(n2)C(c2cccc(OC)c2OC)C2=C(CCCC2=O)N3)cc1OC (stereo not given)	none
CC(C)C(=O)Nc1cscc1S(=O)(=O)c1ccc(Cl)cc1	none
CCOC(=O)C(C(=O)C(F)(F)F)C(NC(N)=S)c1ccco1 (stereo not given)	none
O=C1ON(c2ccccc2)C(c2ccc3c(c2)OCO3)N1c1ccccc1 (stereo not given)	Dicer inh 3.2
C[C@H](NS(=O)(=O)c1ccc(F)cc1)C(=O)O	Dicer inh 5.26
CSc1nc2cc(-c3ccc(Cl)cc3)nn2c(C)c1C(C)=O	none
CCCc1cc(=O)n2[nH]c(SC)nc2n1	none
Cc1n[nH]c(C)c1Sc1nnc(C(F)(F)F)n1C	none
C=CCOc1ccc(C2c3c(oc4ccccc4c3=O)C(=O)N2c2nncs2)cc1OCC (stereo not given)	none
CC(C)CC(Nc1ncnc2ccccc12)C(=O)O (stereo not given)	none
COC(=O)[C@H]1OC(O)[C@H](O)[C@@H](O)[C@H]1O (stereo not given in full)	Dicer inh 5.8
Cc1ccc(-c2nc3cc(NCc4ccc5c(c4)OCO5)ccc3o2)cc1	Dicer inh 8
CC(C)(C)c1cc2nc(C(F)(F)F)cc(Oc3cccc(C(F)(F)F)c3)n2n1	none
Cc1cc(Nc2ccccc2Cl)c2ccccc2n1	none
CCOC(=O)c1cnc(NNC(=O)c2ccc(F)cc2)nc1C(F)(F)F	none
Cc1ccc2nc(Cc3ccc4nc(N)sc4c3)oc2c1	Dicer inh 4.7
COC(=O)c1ccc(C2c3c(oc4ccc(F)cc4c3=O)C(=O)N2Cc2ccc3c(c2)OCO3)cc1 (stereo not given)	none
Cc1cccc(Nc2n[nH]c(=S)s2)c1	none
NC(CCCP(=O)(O)O)C(=O)O (stereo not given)	Dicer inh 3.21
O=C(CC1SC(=Nc2ccccc2)NC1=O)Nc1ccccc1Cl (stereo not given)	none
COc1ccc(C2Nc3c(C)cccc3-c3cc(C)nn32)cc1 (stereo not given)	none
N/C(=N\S(=O)(=O)c1cc(Cl)c(Oc2ccc([N+](=O)[O-])cc2Cl)c(Cl)c1)c1cccnc1	none
Cn1c(=O)c2c(c3ccccc31)OC(=O)CC2c1ccc(Cl)cc1 (stereo not given)	none
Cn1cnc(S(=O)(=O)Nc2ccc(C#N)cc2)c1	none
CCOC(=O)c1c(C)n(C)c2cc(-c3ccc(C)cc3)c(O)cc12	none
CC1(C)Cc2c(C#N)c(SCCOc3ccccc3)nc(N3CCOCC3)c2CO1	none
COc1cc(C2C(C#N)=C(N)Oc3cc(O)ccc32)ccc1OCc1ccc(F)cc1 (stereo not given)	none
CCn1c2ccccc2c2cc([N+](=O)[O-])ccc21	none
CC(C)c1ccc(NC(=S)NNC(=O)NC(=O)c2csc([N+](=O)[O-])c2)cc1	Dicer inh 4.7
CN(C)c1ccc(C2CC(=O)C3=C(C2)Nc2ccccc2NC3c2ccccc2)cc1 (stereo not given)	Dicer inh 4.75
CCN(CC)CCn1c(NCc2ccccc2Cl)nc2ccccc21	none
CCCCOC(=O)n1c(=O)oc2ccccc21	Dicer inh 6.6
O=C1CC(c2ccc3c(c2)OCO3)c2c(ccc3ccccc23)N1 (stereo not given)	none
Cc1nc2ccccc2n1Cc1nc2ccccc2n1C	none
CS(=O)(=O)N1CCN(CC(O)Cn2c3ccccc3c3ccccc32)CC1 (stereo not given)	none
O=C(Cn1cc(C(=O)c2ccco2)c2ccccc21)NCc1cccs1	none
